# This is a sample that favours compounds with a hit; in the whole collection about 13% have one here.
# USP30 inh – inhibitors of human USP30 deubiquitinase; AID 1645860, 2021; purified USP30, Ub-rhodamine cleavage fluorescence; Ubiquitin carboxyl-terminal hydrolase 30 (Homo sapiens), Q70CQ3; hit rate 5.3% among 47,000; inhibition, % at 25 µM
# Target sequence (Q70CQ3 whole entry, looked up): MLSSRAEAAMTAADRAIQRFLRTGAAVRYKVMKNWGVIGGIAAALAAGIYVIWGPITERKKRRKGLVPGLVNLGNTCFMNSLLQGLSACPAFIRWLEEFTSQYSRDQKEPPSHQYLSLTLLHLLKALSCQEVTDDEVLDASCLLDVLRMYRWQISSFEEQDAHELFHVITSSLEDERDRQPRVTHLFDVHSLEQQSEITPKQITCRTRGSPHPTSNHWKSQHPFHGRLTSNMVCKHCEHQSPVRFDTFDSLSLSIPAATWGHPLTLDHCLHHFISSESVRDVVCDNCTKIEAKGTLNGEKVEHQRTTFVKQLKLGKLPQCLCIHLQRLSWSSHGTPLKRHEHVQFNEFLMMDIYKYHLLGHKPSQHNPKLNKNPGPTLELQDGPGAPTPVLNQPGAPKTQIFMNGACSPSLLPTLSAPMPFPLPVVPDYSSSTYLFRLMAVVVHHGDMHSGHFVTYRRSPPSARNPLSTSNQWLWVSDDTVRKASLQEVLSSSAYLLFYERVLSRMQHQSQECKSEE
# USP10 block – inhibitors of human USP10 deubiquitinase | Ubiquitin carboxyl-terminal hydrolase 10 (Homo sapiens), Q14694 | purified USP10, Ub-rhodamine fluorescence, 60 min | hit rate 1.1% among 47,000 | inhibition, % at 20 µM
# USP17 inh – inhibitors of human USP17 deubiquitinase. purified USP17, Ub-rhodamine cleavage fluorescence, 3 h. hit rate 6.5% among 47,000. Ubiquitin carboxyl-terminal hydrolase 17-like protein 5 (Homo sapiens), A8MUK1. inhibition, % at 50 µM
# OTUD3 inh – inhibitors of human OTUD3 deubiquitinase. purified OTUD3, Ub-rhodamine fluorescence, 2 h. hit rate 0.7% among 47,000. OTU domain-containing protein 3 (Homo sapiens), Q5T2D3. inhibition, % at 25 µM
# USP28 inh – inhibitors of human USP28 deubiquitinase; Ubiquitin carboxyl-terminal hydrolase 28 (Homo sapiens), Q96RU2; purified USP28, Ub-rhodamine cleavage fluorescence, 30 min; inhibition, % at 25 µM; hit rate 3% among 47,000; AID 1645857, 2021
# USP8 inh – inhibitors of human USP8 deubiquitinase; purified USP8, Ub-rhodamine cleavage fluorescence, 30 min; inhibition, % at 20 µM; hit rate 4.2% among 47,000; AID 1645853, 2021
# * hit, by the source's call; nt = no result shown. Rule as the data show it: active = inhibition above about 30%; inactive = the rest.
SMILES,USP30 inh,USP10 block,USP17 inh,OTUD3 inh,USP28 inh,USP8 inh
CC1SCC(=O)N(CC(=O)Nc2ccccc2C(F)(F)F)C1=O (centres undefined),23,0,5,10,9,16
Cc1cc(N2C(=O)OCC2C(C)C)nc(C2CCN(C(=O)C(C)(C)C)CC2)n1 (centres undefined),11,1,nt,9,8,-23
O=C(Cc1nc(-c2ccccc2)n[nH]1)Nc1cccc(F)c1,30*,10,12,10,21,2
COc1cccc(-c2nc(C(N)=O)c3[nH]c(=O)n(-c4cccc(Cl)c4)c3n2)c1OC,-110,-8,51*,-25,-17,-12
CC(C)(C)C(=O)Cn1c(=O)n(-c2ccc(CC(=O)NC3CCCC3)cc2)c(=O)c2ccccc21,-55,1,-17,-6,-15,-21
COc1ccc(-c2csc(N)n2)c2ccccc12,-89,-3,24,-20,-11,83*
COc1cccc(-n2cnc3cc(C(=O)NC4CC4)ccc3c2=O)c1,-14,2,73*,-1,-4,92*
CC(C)c1cc(N2CCN(C)CC2)nc(-c2ccccn2)n1,18,1,-5,7,2,-44
CC(Oc1ccccc1Cl)C(=O)Nc1ccc2nsnc2c1 (centres undefined),25,3,13,15,17,36*
O=C(CC1C(=O)N(C2CCCC2)c2nc3ccccc3n21)Nc1ccccc1C(F)(F)F (centres undefined),23,0,34*,13,0,17
C=C(C)CSc1nc(Cc2ccccc2)nc2sc3c(c12)CC(C)(C)OC3,11,3,8,14,33*,10
CC(=O)Nc1cccc(C(=O)N(Cc2ccco2)C2(C(=O)Nc3c(C)cccc3C)CCCCC2)c1,-7,-5,-7,-10,-4,-6
COc1ccccc1CNC(=O)CC1c2ncccc2C(=O)N1c1ccccc1 (centres undefined),-16,-2,-14,-3,-9,-10
CCOC(=O)CCn1c(=O)c2c(nc3oc(C(C)(C)C)cn32)n(C)c1=O,32*,2,15,11,12,11
NC(=O)C1(N2CCCCC2)CCN(c2ncc3c(=O)n(-c4ccccc4)c(=O)[nH]c3n2)CC1,-11,0,-7,-3,2,-44
O=C(C[C@@H]1CCN2C[C@@H]1CCCOc1ccccc1CN(C(=O)Nc1ccccc1)CC2=O)N1CCOCC1,79*,-5,75*,-8,74*,-12
CC(C)c1nc2sc3c(SCC(=O)Nc4ccc(Br)cc4)ncnc3c2c2c1COC(C)(C)C2,5,1,2,-1,-1,0
C[C@H](NC(=O)[C@H](Cc1ccccc1)NC(=O)N1CCn2c1nc1ccccc12)C(=O)O,15,3,17,14,17,12
Cc1ccc(CNC(=O)c2nc(-c3ccc4c(c3)OCC(=O)N4C)no2)cc1,41*,8,19,-1,-10,5
Cc1ccccc1CNC(=O)c1cccc(N2C(=O)CCS2(=O)=O)c1,1,-3,2,0,0,8
O=C(COc1ccc(Cl)cc1)N1CCc2nc(-c3ccccc3)sc2C1,22,11,13,13,21,8
O=C1COc2ccc(NC(=O)c3cnn(Cc4ccccc4)c3)cc2N1,19,3,63*,11,12,2
Cc1ccc2oc(SCC(=O)Nc3ccc4c(c3)OCO4)nc2n1,-6,-1,1,6,3,1
CCN(c1ccccc1)S(=O)(=O)c1nnc(NC(=O)COc2ccc(Cl)cc2)s1,-336,0,-19,-46,-75,39*
CCc1ccc(-n2c(=O)c3ccccc3n(CC(=O)NC3CCCC3)c2=O)cc1,52*,9,62*,26,31*,5
CCOc1cc(N2CCOCC2)c(OCC)cc1NC(=O)c1cc2c(s1)CCC2,11,30,36*,12,13,50*
COc1ccc(NC(c2nnc(-c3ccccc3)o2)c2ccccc2F)c(OC)c1 (centres undefined),-154,-3,-2,-62,-66,2
C[C@@H]1CC[C@]2(C(=O)O)CC[C@]3(C)C(=CCC4[C@@]5(C)CC[C@H](O)C(C)(C)C5CC[C@]43C)C2[C@H]1C (some centres undefined),35*,5,4,5,9,2

# Compound activity as filed in PubChem.
